# Assay outcomes deposited in PubChem by National Center for Advancing Translational Sciences (NCATS).
# PLK1 PBD block: qHTS for Inhibitors of PLK1-PDB (polo-like kinase 1 - polo-box domain): Primary Screen | Serine/threonine-protein kinase PLK1 (Homo sapiens), P53350 | Plk1 PBD binding of FITC phosphopeptide, fluorescence polarization | Potency, µM, inactives show max response, negative = inhibition, actives largely listed as inhibitors | 360,000 tested, 2.8% active; also: series mostly up to about 57 µM; nearly all actives have a fitted effect of over 65% in size
# TDP1 inh: qHTS Assay for Inhibitors of Tyrosyl-DNA Phosphodiesterase (TDP1). recombinant TDP1, AlphaScreen DNA substrate cleavage. Potency, µM (series often up to 130 µM), for inactives: at the top dose activity change, negative = inhibition, actives largely listed as inhibitors. 350,000 tested, 0.28% active. AID 485290, 2010; also: nearly all actives have a fitted effect of over 40% in size
# Target sequence (Q9NUW8 whole entry, looked up): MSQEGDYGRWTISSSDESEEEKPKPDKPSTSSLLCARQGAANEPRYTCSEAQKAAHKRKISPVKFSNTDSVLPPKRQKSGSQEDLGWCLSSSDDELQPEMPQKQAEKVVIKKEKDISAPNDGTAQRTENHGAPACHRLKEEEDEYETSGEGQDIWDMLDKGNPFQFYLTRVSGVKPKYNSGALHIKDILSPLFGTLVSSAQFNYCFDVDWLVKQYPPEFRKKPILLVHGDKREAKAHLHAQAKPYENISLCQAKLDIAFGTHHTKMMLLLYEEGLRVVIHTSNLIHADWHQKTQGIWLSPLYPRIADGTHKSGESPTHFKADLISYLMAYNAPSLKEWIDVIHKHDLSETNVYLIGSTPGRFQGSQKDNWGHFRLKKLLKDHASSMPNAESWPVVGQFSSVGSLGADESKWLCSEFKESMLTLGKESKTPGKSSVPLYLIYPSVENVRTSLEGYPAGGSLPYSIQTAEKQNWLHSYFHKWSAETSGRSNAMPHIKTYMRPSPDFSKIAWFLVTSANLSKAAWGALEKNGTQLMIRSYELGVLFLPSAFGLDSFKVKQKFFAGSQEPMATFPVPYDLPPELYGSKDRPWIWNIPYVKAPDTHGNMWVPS
#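 E. coli-derived human Tdp1, 1 nM final. Cpd preinc 15 min RT; substrate 15 nM final, 5 min RT; AS bead mix 10 ug/ml final, 10 min RT. Signal loss = tyrosine-FITC cleavage. No-enzyme wells = max signal.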
# KAT2A inh: qHTS Assay for Inhibitors of GCN5L2; GCN5L2 HAT assay, ThioGlo1 CoA-SH fluorescence; Potency, µM (highest dose often 58.9 µM), for the others: at the highest dose activity change, negative = inhibition, hits mostly inhibitors; 390,000 tested, 0.21% active; AID 504327, 2011
#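 ThioGlo1-coupled HAT assay: 20nM GCN5L2, 70uM acetyl-CoA, 75uM H3(1-25) peptide, pH 7.5. Fluorescence read at 340/540nm at start and after 20 min at room temperature.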
# TDP1 cell CPT: qHTS for Inhibitors of human tyrosyl-DNA phosphodiesterase 1 (TDP1): qHTS in cells in presence of CPT | chicken DT40 Tdp1-/-;hTDP1 cells + 20 nM CPT, ATP luminescence, 48 h | Potency, µM (titrated, usually from 46.2 µM), inactives show at the top dose activity change, negative = growth inhibition, most hits filed as inhibitors | 420,000 tested, 12% active; also: nearly all actives have a fitted effect of over 55% in size
#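 Cell growth measured by CellTiter-Glo luminescence after a minimum 48 h, 37 C compound exposure with 20 nM CPT in Tdp1-knockout DT40 cells stably expressing hTDP1, seeded 400/well; qHTS titration format.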
# DT40 TDP1 no CPT: qHTS for Inhibitors of human tyrosyl-DNA phosphodiesterase 1 (TDP1): qHTS in cells in absence of CPT. DT40 Tdp1-/- hTDP1 cells, no CPT, ATP luminescence, 48 h. Potency, µM (titrated, usually from 46.2 µM), without a hit: at the highest dose activity change, negative = growth inhibition, actives largely listed as inhibitors. 420,000 tested, 15% active; also: nearly all actives have a fitted effect of over 55% in size
#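 Growth kinetics read by CellTiter-Glo luminescence after ≥48 hr at 37 °C. Cells: DT40 Tdp1-/- stably carrying human TDP1, 400 per well, compound exposure in the absence of CPT (DMSO vehicle).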
# VDR inhibitor: Inhibitors of the vitamin D receptor (VDR): qHTS. Potency, µM, for the others: max response, negative = inhibition, usual class: inhibitors. 400,000 tested, 0.93% active. Vitamin D3 receptor (Homo sapiens), P11473. VDR-SRC2-3 peptide fluorescence polarization, 2 h
#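 Fluorescence polarization assay of small-molecule disruption of VDR binding to coregulator peptide SRC2-3. Compounds and controls pin-transferred, then read after 2 h incubation at ambient room temperature.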
# Active calls of the source: *; ? = inconclusive; nt = no result given; ! = not active in a repeat; [ ] = another dose, or the depositor's remark. A selection: hits, their analogues and other compounds. The true share with any hit is near 18%. Calls follow the shape of the dose curve; as a rule, active = well fitted curve in the direction sought with a large enough effect; inconclusive = small, poorly fitted or top-dose-only effect, or another doubt; inactive = no such curve, though single readings can be large; an effect the other way counts as inactive or inconclusive. % is scaled to controls: 0 for no effect and ±100 for the full control effect; potency is read from the fitted curve at half-maximal effect.
SMILES,PLK1 PBD block,TDP1 inh,KAT2A inh,TDP1 cell CPT,DT40 TDP1 no CPT,VDR inhibitor
O=C(NC(=S)Nc1ccc2c(c1)OCCO2)c1cccc(Br)c1,2%,7%,-4%,15µM*,?,-8%
Cc1cc(C(=O)CSc2nc(N)cc(=O)[nH]2)c(C)n1-c1ccc(OC(F)F)cc1,7%,6%,-13%,2.6µM*,1.8µM*,5%
CC1(C)CCC(C)(C)c2cc(C(=O)Nc3ccc(C(=O)O)cc3)ccc21,nt,7%,?,5%,-19%,79µM*!
Cc1ccc(-c2cc(C(=O)NCc3ccccc3Cl)c3ccccc3n2)cc1C,nt,5%,-6%,15µM*,?,-9%
O=c1[nH]c(N/N=C/c2ccc(O)cc2)nc2ccccc12,3%,1%,2%,26µM*,23µM*,5%
COc1ccc(N2CCN(c3ncnc4scc(-c5ccccc5)c34)CC2)cc1,-1%,nt,-11%,-15%,16µM*,7%
O=C(CN1CCN(C(=O)C2CCN(C(=O)/C=C/c3ccccc3)CC2)CC1)Nc1ccccc1Cl,-15%,1%,3%,?,18µM*,24%
O=C(NN=C1CCCCCCC1)c1ccc(F)cc1,19µM*,5%,-6%,?,?,-20%
COc1ccccc1NC(=O)CN1CCN(CC(=O)Nc2cc(NC(C)=O)ccc2OC)CC1,-2%,4%,1%,?,?,16%
CCCCNC(=O)C[C@@H]1C[C@@]2(C(=O)OC)CCCCC=C2N(Cc2ccc(Cl)cc2Cl)C1=O,-16%,nt,nt,?,16µM*,nt
O=C(NCC1CCCO1)c1cc2ccccc2cc1O (stereo not given),-12%,0%,-9%,-16%,?,4%
CN(Cc1cccc(Cl)c1Cl)C(=O)c1cc(S(=O)(=O)N2CCOCC2)ccc1F,-7%,-1%,0%,16µM*,21µM*,10%
CC(NCC1(N2CCOCC2)CCCCC1)C(=O)N1CCc2ccccc21 (stereo not given),-8%,-3%,-18%,-15%,?,-14%
Cc1ccc(COC(=O)c2cc([N+](=O)[O-])ccc2N2CCOCC2)cc1,nt,6%,-8%,nt,nt,nt
CC(C)(C)c1ccc(S(=O)(=O)Nc2cccnc2)cc1,1%,3%,-18%,?,?,-6%
O=C(Nc1cccc(F)c1)N1CC[C@@]2(CCCNC2)C1,nt,nt,-13%,-17%,-24%,?
COc1ccc(CNC(=O)CCCc2nnc3n(C(C)C)c(=O)c4sccc4n23)cc1,nt,5%,-1%,-29%,?,6%
O=C(CSc1nc2[nH]c(=O)cc(O)c2s1)Nc1nncs1,30µM*,nt,nt,-21%,-15%,-15%
COc1cc(-c2cc(C)c3c(OC)ccc(OC)c3n2)cc2c1OCCN(Cc1cn(C)nc1C)C2,nt,nt,nt,33%[9.04 µM],-22%,nt
O=C(NCCn1cccn1)C1CCC(=O)N(CCc2cccc(F)c2)C1 (stereo not given),-11%,0%,-1%,-2%,19%,5%
COc1ccc(N(CC(=O)N/N=C/c2ccc(F)cc2)S(=O)(=O)c2ccccc2)cc1,10%,nt,-8%,?,-23%,8%
COc1cc(C(=O)Nc2ccc3nc4n(c(=O)c3c2)CCCCC4)cc(OC)c1OC,-21%,2%,-2%,?,23µM*,-1%
CC1(CCc2ccccc2)NC(=O)N(CC(=O)Nc2ccc3c(c2)OCCO3)C1=O (stereo not given),-6%,1%,0%,-15%,0%,-23%
O=C(CSc1nc2nccnc2c(=O)n1Cc1cccs1)Nc1ccccc1,-19%,5%,-3%,-34%,1%,-17%
CC(C)CNC(=O)N1[C@H](c2cccs2)[C@@H](C)C(=O)[C@@H](C)[C@@H]1c1cccs1,nt,6%,-1%,18µM*,?,5%
CC(C)(C)C(=O)Nc1cccc(C(=O)OCc2cc(=O)n3nc(C4CCCCC4)sc3n2)c1,nt,1%,21%,5%,-3%,7%
